Source: PubChem BioAssay AID1159580 (chemical genetic matrix, 2015)
Out of some 5,500 compounds screened, about 2,000 (36%) were called active. Not shown: some 18% with an inconclusive outcome. Rule as the data show it: active = normalized growth mostly below about 0.91 (no sharp cut-off); inconclusive = no clear call, values can overlap the other calls; inactive = mostly above about 0.92. This is one part of the list.

Assay: chemical genetic growth profiling, strain panel (AID 1159580);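 also: tested at 20 µM; growth read once vehicle control cultures reached saturation at 30 °C; 1 = growth at the plate median or of vehicle wells; lower values mean less growth of the strain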
Settings: S. cerevisiae deletion strains, growth OD
[1] = locus YAL021C, strain ccr4, active compounds read low
[2] = locus YAL026C, strain drs2, active compounds read low
[3] = locus YAL030W, strain snc1, active compounds read low
[4] = locus YBL061C, strain skt5, active compounds read low
[5] = locus YBR009C, strain hhf1, active compounds read low
[6] = locus YBR023C, strain chs3, active compounds read low
[7] = locus YBR171W, strain sec66, active compounds read low
[8] = locus YBR231C, strain swc5, active compounds read low
[9] = locus YBR279W, strain paf1, active compounds read low
[10] = locus YCL011C, strain gbp2, active compounds read low
[11] = locus YCL016C, strain dcc1, active compounds read low
[12] = locus YCL061C, strain MRC1, active compounds read low
[13] = locus YCL069W, strain vba3, active compounds read low
[14] = locus YCR088W, strain abp1, active compounds read low
[15] = locus YDL005C, strain med2, active compounds read low
[16] = locus YDL040C, strain nat1, active compounds read low
[17] = locus YDR001C, strain nth1, active compounds read low
[18] = locus YDR069C, strain doa4, active compounds read low
[19] = locus YDR137W, strain rgp1, active compounds read low
[20] = locus YDR159W, strain sac3, active compounds read low
[21] = locus YDR297W, strain sur2, active compounds read low
[22] = locus YDR334W, strain swr1, active compounds read low
[23] = locus YDR335W, strain msn5, active compounds read low
[24] = locus YDR392W, strain spt3, active compounds read low
[25] = locus YEL003W, strain gim4, active compounds read low
[26] = locus YEL037C, strain rad23, active compounds read low
[27] = locus YEL061C, strain CIN8 (second series), active compounds read low
[28] = locus YER015W, strain faa2, active compounds read low
[29] = locus YER016W, strain bim1, active compounds read low
[30] = locus YER111C, strain swi4, active compounds read low
[31] = locus YER155C, strain BEM2 (second series), active compounds read low
[32] = locus YFR010W, strain ubp6, active compounds read low
[33] = locus YGL167C, strain pmr1, active compounds read low
[34] = locus YGL173C, strain kem1, active compounds read low
[35] = locus YGL227W, strain vid30, active compounds read low
[36] = locus YGL240W, strain doc1, active compounds read low
[37] = locus YGL253W, strain hxk2, active compounds read low
[38] = locus YHR013C, strain ard1, active compounds read low
[39] = locus YHR027C, strain rpn1, active compounds read low
[40] = locus YHR142W, strain chs7, active compounds read low
[41] = locus YJL092W, strain hpr5, active compounds read low
[42] = locus YJL095W, strain BCK1 (second series), active compounds read low
[43] = locus YJL115W, strain asf1, active compounds read low
[44] = locus YJL129C, strain trk1, active compounds read low
[45] = locus YJL154C, strain vps35, active compounds read low
[46] = locus YJL164C, strain tpk1, active compounds read low
[47] = locus YJL166W, strain qcr8, active compounds read low
[48] = locus YJL187C, strain SWE1, active compounds read low
[49] = locus YKL160W, strain elf1, active compounds read low
[50] = locus YKR026C, strain gcn3, active compounds read low
[51] = locus YKR091W, strain srl3, active compounds read low
[52] = locus YLL001W, strain dnm1, active compounds read low
[53] = locus YLL026W, active compounds read low
[54] = locus YLL041C, strain sdh2, active compounds read low
[55] = locus YLR027C, strain aat2, active compounds read low
[56] = locus YLR221C, strain rsa3, active compounds read low
[57] = locus YLR258W, strain gsy2, active compounds read low
[58] = locus YLR262C, strain YPT6 (second series), active compounds read low
[59] = locus YLR320W, strain mms22, active compounds read low
[60] = locus YLR342W, strain FKS1, active compounds read low
[61] = locus YLR357W, strain rsc2, active compounds read low
[62] = locus YLR370C, strain arc18, active compounds read low
[63] = locus YLR384C, strain iki3, active compounds read low
[64] = locus YML120C, strain ndi1, active compounds read low
[65] = locus YMR058W, strain fet3, active compounds read low
[66] = locus YMR125W, strain sto1, active compounds read low
[67] = locus YMR129W, active compounds read low
[68] = locus YMR205C, strain PFK2, active compounds read low
[69] = locus YMR231W, strain pep5, active compounds read low
[70] = locus YNL071W, strain lat1, active compounds read low
[71] = locus YNL209W, strain ssb2, active compounds read low
[72] = locus YNL248C, strain rpa49, active compounds read low
[73] = locus YNL322C, strain KRE1 (second series), active compounds read low
[74] = locus YNR049C, strain mso1, active compounds read low
[75] = locus YOR001W, strain rrp6, active compounds read low
[76] = locus YOR070C, strain gyp1, active compounds read low
[77] = locus YOR080W, strain dia2, active compounds read low
[78] = locus YOR083W, strain WHI5, active compounds read low
[79] = locus YOR106W, strain vam3, active compounds read low
[80] = locus YOR265W, strain rbl2, active compounds read low
[81] = locus YOR270C, strain vph1, active compounds read low
[82] = locus YOR290C, strain snf2, active compounds read low
[83] = locus YPL051W, strain arl3, active compounds read low
[84] = locus YPL078C, strain atp4, active compounds read low
[85] = locus YPL106C, strain sse1, active compounds read low
[86] = locus YPL240C, strain hsp82, active compounds read low

Measured: normalized growth

O=c1cc(-c2cccc(O)c2)oc2ccc(O)cc12
inactive: [1] 0.959 | [2] 0.946 | [3] 0.957 | [4] 0.952 | [5] 0.934 | [6] 0.947 | [7] 0.956 | [8] 0.939 | [9] 0.962 | [10] 0.933 | [11] 0.952 | [12] 0.949 | [13] 0.969 | [14] 0.962 | [15] 0.951 | [16] 0.971 | [17] 0.943 | [18] 0.946 | [20] 0.975 | locus YDR195W, strain ref2 1.06 | [21] 0.953 | [22] 0.924 | [23] 0.938 | [24] 0.873 | [25] 0.943 | [26] 0.964 | [27] 0.951 | [28] 0.936 | [29] 0.944 | [30] 0.956 | [31] 0.925 | [32] 0.962 | [33] 0.942 | [34] 0.941 | [35] 0.953 | [36] 0.91 | [37] 0.952 | [38] 0.953 | [39] 0.955 | [40] 0.885 | [41] 0.953 | [42] 0.942 | [43] 0.947 | [44] 0.903 | [45] 0.962 | [46] 0.947 | [47] 0.95 | [48] 0.936 | [49] 0.936 | [50] 0.948 | [51] 0.952 | [52] 0.945 | [53] 0.947 | [54] 0.951 | [55] 0.938 | [57] 0.939 | [59] 0.923 | [60] 0.983 | [61] 0.906 | [62] 0.933 | [63] 0.951 | [64] 0.952 | [65] 0.942 | [66] 0.959 | [67] 0.983 | [68] 0.944 | [69] 0.958 | [70] 0.958 | [71] 0.945 | [72] 0.931 | [73] 0.958 | [74] 0.942 | [75] 0.948 | [76] 0.964 | [77] 0.93 | [78] 0.928 | [79] 0.933 | [80] 0.958 | [81] 0.865 | [82] 0.893 | [83] 0.92 | [84] 0.956 | [86] 0.952
active: [19] 0.778 | [56] 0.894 | [58] 0.804 | [85] 0.827

O=c1cc(-c2ccc(O)cc2)oc2ccc(O)cc12
inactive: [1] 0.99 | [2] 0.956 | [3] 0.972 | [4] 0.964 | [5] 0.936 | [6] 0.987 | [7] 0.981 | [8] 0.979 | [9] 0.978 | [10] 0.949 | [11] 0.981 | [12] 0.987 | [13] 0.98 | [14] 0.977 | [15] 0.969 | [16] 0.985 | [17] 0.97 | [18] 0.922 | [19] 0.96 | [20] 0.954 | locus YDR195W, strain ref2 0.943 | [21] 0.958 | [22] 0.976 | [23] 0.979 | [24] 0.935 | [25] 0.97 | [26] 0.971 | [27] 0.952 | [28] 0.997 | [29] 0.983 | [30] 0.973 | [31] 0.963 | [32] 0.938 | [33] 0.949 | [34] 0.961 | [35] 0.96 | [36] 0.964 | [37] 0.992 | [38] 0.938 | [39] 0.962 | locus YHR030C, strain SLT2, active compounds read low 0.989 | locus YHR079C, strain IRE1, active compounds read low 0.992 | [40] 0.976 | [41] 0.984 | [42] 0.978 | locus YJL095W, strain BCK1, active compounds read low 1 | [43] 0.978 | [44] 0.942 | [45] 0.991 | [46] 0.958 | [47] 0.977 | [48] 0.973 | locus YJR066W, strain TOR1, active compounds read low 0.933 | [49] 0.987 | [50] 0.963 | [51] 0.984 | [52] 0.964 | [53] 0.986 | [54] 0.995 | [55] 0.971 | locus YLR113W, strain HOG1, active compounds read low 0.951 | [56] 0.988 | [57] 0.977 | [58] 0.959 | [59] 0.964 | [60] 0.97 | [61] 0.982 | [62] 0.947 | [63] 0.969 | [64] 0.956 | [65] 0.961 | [66] 0.947 | [67] 0.973 | [68] 0.946 | [69] 0.974 | [70] 0.984 | locus YNL183C, strain NPR1, active compounds read low 0.932 | [71] 0.975 | [72] 0.988 | [73] 0.97 | [74] 0.989 | [75] 0.991 | [76] 0.988 | [77] 0.967 | [78] 0.918 | [79] 0.974 | locus YOR231W, strain MKK1, active compounds read low 0.968 | [80] 0.961 | [81] 0.919 | [82] 0.943 | [83] 0.971 | [84] 0.987 | [85] 0.888 | [86] 0.981 | locus YPL256C, strain CLN2, active compounds read low 0.973
